Hits are enriched below; roughly 18% of the tested compounds scored in any of these assays.
HepG2 tox – qHTS for Inhibitors of TGF-b: Cytotox Counterscreen | HepG2 CAGA-GFP viability, ATP luminescence, 18 h | Potency, µM (highest dose often 46.1 µM), actives largely listed as cytotoxic | 410,000 compounds, 0.76% hits | AID 588856, 2011
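HepG2 CAGA-GFP cells (1000/well, DMEM with 1% FBS) received compound, then TGF-beta at 500 pg/mL final, and were incubated 18 hours at 37 degrees C. Viability was read by CellTiter-Glo luminescence. Media-only wells were set as complete cell-killing and DMSO as no toxicity.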
DT40 TDP1 no CPT – qHTS for Inhibitors of human tyrosyl-DNA phosphodiesterase 1 (TDP1): qHTS in cells in absence of CPT; DT40 Tdp1-/- hTDP1 cells, no CPT, ATP luminescence, 48 h; Potency, µM (titrated, usually from 46.2 µM), most hits filed as inhibitors; 420,000 compounds, 15% hits; note: nearly all actives have a fitted effect of over 55% in size
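Readout: luminescence from CellTiter-Glo after 30 min in the dark at RT. Cells: DT40 Tdp1-/- with stable hTDP1, 400/well. Exposure: compounds alone, ≥48 hr, 37 °C.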
IL-1B inflam inh – qHTS for Inhibitors of Inflammasome Signaling: IL-1-beta AlphaLISA Primary Screen; THP-1 LPS/ATP IL-1B secretion, AlphaLISA, 16 h; hits give low values; activity change, % at 57.5 µM; 360,000 compounds, 4.7% hits; AID 743279, 2014; in the data active = activity change below about -50%; inconclusive = mostly about -30% to -49%
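THP-1 cells pretreated 1 hr with compounds (up to 57.5 uM final), then stimulated with LPS (250 ng/mL final) plus ATP (1.25 mM final); secreted IL-1B measured by AlphaLISA after 16 hr, decreased signal indicating inhibition.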
DT40 TDP1 CPT – qHTS for Inhibitors of human tyrosyl-DNA phosphodiesterase 1 (TDP1): qHTS in cells in presence of CPT. chicken DT40 Tdp1-/-;hTDP1 cells + 20 nM CPT, ATP luminescence, 48 h. Potency, µM (series often up to 46.2 µM), usual class: inhibitors. 420,000 compounds, 12% hits; note: nearly all actives have a fitted effect of over 55% in size
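Chicken DT40 Tdp1-/- cells stably complemented with human TDP1 were seeded at 400 cells/well in medium containing 20 nM camptothecin, exposed to pin-transferred compounds, and grown at 37 °C for at least 48 hr. Viability was read as ATP luminescence.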
TGFb SMAD3 inh – qHTS for Inhibitors of TGF-b; HepG2 CAGA-GFP TGF-b/SMAD3 reporter, GFP fluorescence, 18 h; TGF-beta stimulated, 500 pg/mL final; Potency, µM (titrated, usually from 46.1 µM), actives largely listed as inhibitors; 410,000 compounds, 1.2% hits; AID 588855, 2011; note: nearly all actives have a fitted effect of over 65% in size
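HEPG2 CAGA-GFP, 1000 cells/well; 2 h settle, 37 C; cpd via pin tool; TGF-b 500 pg/mL final; 18 h, 37 C; GFP imaging ex488/em500-530; %Activity normalised to -TGF-b and +DMSO controls; CRC fit, curve class.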
TDP1 block – qHTS Assay for Inhibitors of Tyrosyl-DNA Phosphodiesterase (TDP1) | Tyrosyl-DNA phosphodiesterase 1 (Homo sapiens), Q9NUW8 | AID 485290, 2010 | 350,000 compounds, 0.28% hits | recombinant TDP1, AlphaScreen DNA substrate cleavage | Potency, µM (series often up to 130 µM), most hits filed as inhibitors; note: nearly all actives have a fitted effect of over 40% in size
Target sequence (Q9NUW8 whole entry, looked up): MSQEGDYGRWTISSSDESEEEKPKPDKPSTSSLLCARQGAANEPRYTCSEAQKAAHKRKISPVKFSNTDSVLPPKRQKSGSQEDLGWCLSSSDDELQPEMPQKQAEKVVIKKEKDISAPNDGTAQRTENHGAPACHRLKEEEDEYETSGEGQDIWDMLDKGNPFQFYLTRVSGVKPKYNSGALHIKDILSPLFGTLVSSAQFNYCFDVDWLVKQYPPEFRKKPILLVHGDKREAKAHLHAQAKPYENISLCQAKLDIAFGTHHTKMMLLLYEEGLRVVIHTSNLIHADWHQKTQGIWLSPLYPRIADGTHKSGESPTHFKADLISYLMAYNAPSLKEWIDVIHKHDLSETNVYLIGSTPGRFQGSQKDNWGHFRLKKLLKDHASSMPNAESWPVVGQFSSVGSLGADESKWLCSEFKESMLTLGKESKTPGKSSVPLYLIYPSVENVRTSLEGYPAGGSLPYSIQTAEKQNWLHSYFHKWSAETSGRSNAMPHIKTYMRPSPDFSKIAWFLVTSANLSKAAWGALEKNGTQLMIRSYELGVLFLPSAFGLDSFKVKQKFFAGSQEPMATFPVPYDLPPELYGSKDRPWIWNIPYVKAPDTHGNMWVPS
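Steps: enzyme plus compound, 15 min RT; add biotin/phosphotyrosine-FITC oligonucleotide (15 nM final), react 5 min; add donor/acceptor beads (10 ug/ml final), 10 min; read AlphaScreen. Tdp1 at 1 nM final.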
Numbers stand for hits; – = inactive; ? = inconclusive; · = not tested or not shown. Unless noted, calls come from the whole dose curve; as a rule, active = well fitted curve in the direction sought with a large enough effect; inconclusive = small, poorly fitted or top-dose-only effect, or another doubt; inactive = no such curve, though single readings can be large; an effect the other way counts as inactive or inconclusive.

SMILES	HepG2 tox	DT40 TDP1 no CPT	IL-1B inflam inh	DT40 TDP1 CPT	TGFb SMAD3 inh	TDP1 block
NS(=O)(=O)c1ccc(NC(=O)COC(=O)c2cnc(Cl)c(Cl)c2)cc1	–	–	-75	–	–	–
COc1ccc(S(=O)(=O)N2CCN(C(=O)c3cc4c(s3)CCC4)CC2)cc1	–	?	–	?	–	·
CCOc1ccc(CC(=O)NCCc2csc(-c3ccc(C(F)(F)F)cc3)n2)cc1	–	·	·	·	–	–
CCOC(=O)/C(C#N)=C/c1c(N2CCCCCC2)nc2ccccn2c1=O	–	20.6µM	–	?	–	·
CCc1nc2ccc(C(=O)NCCOc3ccc(OC)cc3)cn2c1N(C)CCCc1ccccc1	–	?	–	?	14µM	·
COc1ccc(C2(C)NC(=O)N(CC(=O)NC3CCCC3)C2=O)cc1OC (configuration not stated)	–	–	–	–	–	–
Cc1ccc(N2CCN(C(=O)c3ccc4c(Cl)c5c(nc4c3)CCCC5)CC2)c(C)c1	–	–	·	–	?	–
CCOC(=O)C1(C)CCCN(C(=O)C(c2ccccc2)c2ccccc2)C1 (configuration not stated)	–	?	–	?	–	·
COc1cccc(/C=N/NC(=S)Nc2cccc(S(=O)(=O)N(C)C)c2)c1	–	8.2µM	–	4.1µM	–	·
O=C(c1ccco1)[C@@H]1[C@@H]2C(=O)N(c3ccc(F)cc3)C(=O)[C@@H]2[C@H]2C=Cc3ccccc3N21	–	18µM	–	6.5µM	–	–
O=C(COC(=O)c1ccc(NS(=O)(=O)c2cccs2)cc1)NCc1ccco1	–	2.91µM	–	4.11µM	–	·
C=Cc1ccc(Cn2c(C(=O)O)c(CNCc3ccc(F)cc3)c3ccc(C)cc32)cc1	–	23µM	·	21µM	13µM	–
Cc1ccccc1NC(=O)COc1ccc(Br)cc1CNCCCO	–	–	–	–	–	–
Cc1ccc(NC(=O)c2cnc3ccccc3n2)cc1C	–	–	·	–	–	–
COc1cccc(C(=O)O/N=C(\N)c2ccccn2)c1OC	–	7.3µM	–	?	–	·
CC(=C(CCOP(=O)(O)O)SC(=O)c1ccccc1)N(C=O)Cc1cnc(C)nc1N	·	–	·	–	·	–
Clc1ccc2nnnc(-c3ccccc3)c2c1	–	4.1µM	-100	3.3µM	?	–
CC(C)(C)c1ccc(C(=O)Nc2ccc(F)cc2)s1	–	15µM	-62	–	–	·
O=c1n(Cc2cccc(F)c2)c2ccccc2c2nc(-c3ccccc3)nn12	–	18µM	·	?	–	–
O=C1c2ccccc2NC(c2cccc([N+](=O)[O-])c2)N1O (configuration not stated)	–	?	–	21µM	–	·
CCN(CC)C(=O)C1CCCN(C(=O)c2oc3ccc(C)cc3c2C)C1 (configuration not stated)	–	?	–	?	–	–
Cc1ccc(C)c(C(=O)OCC(=O)Nc2cccc(S(=O)(=O)NC3=NCCCCC3)c2)c1	–	?	-69	?	?	–
COc1cc(C2Nc3ccccc3C(=O)N2Cc2ccccc2)ccc1OCc1ccc(NC(C)=O)cc1 (configuration not stated)	·	·	·	·	·	–
Brc1cc2c(cc1/C=N/Nc1nc(N3CCCCC3)nc(N3CCCCC3)n1)OCO2	·	·	·	·	·	–
O=C(NCc1ccco1)c1cccc2c1C(=O)c1ccc(/C=C/c3ccccc3)cc1S2(=O)=O	–	23µM	–	?	?	32µM
Cc1ncsc1CCC(=O)N1CCCC(Nc2ccc(C(C)C)cc2)C1 (configuration not stated)	–	26µM	–	?	–	–

Compound activity as filed in PubChem BioAssay.
